From PubChem BioAssay
Sampled rows, rich in hits. Any-hit rate of the full collection: about 4%.
FBA Mtb inh = Mtb fructose-bisphosphate aldolase inhibition. P9WQA3. purified M. tuberculosis FBA, fluorescence read-out. inhibition, % at 1 µM. 360,000 tested, 2.3% active. AID 588726; in the data active means inhibition above about 27%
RecA intein inh = Mtb RecA intein splicing inhibition | P9WHJ3 | cell-free RecA intein splicing, fluorescence | inhibition, % (no concentration beside the values) | 290,000 tested, 0.75% active | AID 2221; in the data active means inhibition above about 30%
UGM FP inh = inhibitors of M. tuberculosis UDP-galactopyranose mutase; AID 504406; purified UGM, fluorescence polarization probe displacement; inhibition, % at 10 µM; P9WIQ1; 320,000 tested, 0.06% active; in the data active means inhibition above about 10%, passing the limit was not always enough
Target sequence (P9WIQ1 whole entry, looked up): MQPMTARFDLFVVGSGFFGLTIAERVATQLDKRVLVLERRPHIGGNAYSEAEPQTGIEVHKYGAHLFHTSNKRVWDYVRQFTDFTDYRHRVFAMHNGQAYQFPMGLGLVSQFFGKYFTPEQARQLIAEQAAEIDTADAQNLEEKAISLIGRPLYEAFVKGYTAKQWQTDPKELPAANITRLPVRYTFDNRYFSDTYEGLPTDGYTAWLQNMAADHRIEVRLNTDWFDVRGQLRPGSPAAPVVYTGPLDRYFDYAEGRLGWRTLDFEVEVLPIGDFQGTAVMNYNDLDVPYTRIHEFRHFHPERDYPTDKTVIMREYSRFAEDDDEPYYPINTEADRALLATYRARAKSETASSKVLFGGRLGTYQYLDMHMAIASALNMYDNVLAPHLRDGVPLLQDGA
Rv3671c inh = inhibitors of M. tuberculosis serine protease Rv3671c; 320,000 tested, 0.048% active; AID 2606; inhibition, % at 5.96 µM; in the data active means inhibition above about 38%;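 further: extracellular domain of Rv3671c used as enzyme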
GDH-TPI inh = GDH-TPI coupled enzyme inhibition counter-screen | GDH-TPI coupled enzyme counterscreen, NADH absorbance | 360,000 tested, 1.2% active | inhibition, % at 4.8 µM; in the data active means inhibition above about 30%
Mtb bLac sens = beta-lactam sensitization of Mtb H37Rv; M. tuberculosis H37Rv growth with meropenem, percent inhibition; inhibition, % at 25 µM; 330,000 tested, 0.27% active; call rule not given here;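 further: growth measured after seven days incubation then overnight dye step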
Of the large screens only hits and unclear results are named; the others gave an inactive call.

Cc1ccc(S[C@@H](CCN2CC[C@H](C)CCC2=O)c2ccccc2)cc1	RecA intein inh 30
CC(=C/c1ccccc1)/C=C1/SC(N2CCOCC2)=NC1=O	GDH-TPI inh 32, Mtb bLac sens inconclusive
Nc1cc(C(=O)OCC(=O)NNC(=O)c2ccccc2)ccc1Cl	none
COc1ccc(S(=O)(=O)c2cnc3ccccc3n2)cc1	RecA intein inh 35
COc1ccc(/C=C\C(=O)NCC(=O)N/N=C/c2ccc(O)cc2O)cc1	GDH-TPI inh 68
N#CC1(NC(=O)COC(=O)c2nccnc2N)CCCCC1	FBA Mtb inh 165
CCN1CCN(C(=O)c2cc(-c3ccc(Cl)s3)nc3ccccc23)CC1	FBA Mtb inh 118 (no result: UGM FP inh, Rv3671c inh, Mtb bLac sens)
Clc1ccc2c(NCCNC3CCCCC3)ccnc2c1	none (no result: RecA intein inh, UGM FP inh, Rv3671c inh, Mtb bLac sens)
Cc1cc(OCC(=O)N2CCC(C(N)=O)CC2)c2c(C)c(C)c(=O)oc2c1	none
Cn1c(CNC(=O)c2ccccc2F)nnc1SCC(=O)Nc1nnc(C2CC2)s1	none
CC(Sc1nnc(C2CC2)n1-c1ccccc1)C(=O)N1CCNC1=O (centres undefined)	none (no result: RecA intein inh, UGM FP inh, Rv3671c inh, Mtb bLac sens)
Cc1cc(=O)oc2cc(OCC(=O)NCc3ccncc3)ccc12	none
O=C(Cc1nc2ccccc2[nH]1)c1ccc(Cl)cc1	none (no result: RecA intein inh)
Cc1ccc(S(=O)(=O)CCC(=O)c2ccc(O)cc2O)cc1	GDH-TPI inh 43
CC1CCc2c(sc(NC(=O)CSc3ncn[nH]3)c2C#N)C1 (centres undefined)	none
Cc1c(CCC(=O)O)c(=O)oc2cc(OCc3ccccc3F)ccc12	FBA Mtb inh 121
COc1cccc(/C=N/NC(=S)Nc2cccc(C(=O)O)c2)c1	none (no result: RecA intein inh)
COc1cc(C(=O)NN=Cc2ccc(N(CCCl)CCCl)cc2)cc(OC)c1OC	GDH-TPI inh 61 (no result: RecA intein inh, UGM FP inh, Rv3671c inh, Mtb bLac sens)
CCOC(=O)/C(C#N)=N/Nc1ccc(S(=O)(=O)N2CCc3ccccc32)cc1	none
O=C(OCC(=O)N1CCN(c2ccccc2)CC1)c1ccccc1OC(F)F	none
O=C(Oc1ccc2c3c(c(=O)oc2c1)CCCC3)c1ccco1	FBA Mtb inh 99
CSc1ccc(/C=C(/NC(=O)c2ccco2)C(=O)NCc2ccco2)cc1	GDH-TPI inh 41 (no result: Rv3671c inh)
Cc1c(C(=O)O)cccc1-n1c(C)cc(/C=N/Nc2ccc([N+](=O)[O-])cn2)c1C	none
N#Cc1nc(-c2ccc(OCc3ccccc3)cc2)oc1N1CCC(C(N)=O)CC1	none
COc1ccc(-n2c(=O)c3ccccc3c3ccccc3c2=O)cc1	RecA intein inh 31
CC(=O)Nc1ccc(NC(=O)c2ccccc2CC[N+](=O)[O-])cc1	none
CN(C)c1ccc(Nc2ncnc3ccc(Br)cc23)cc1	none
CCOC(=O)c1ccc2[nH]c(C)c(C)c2c1	none
COc1ccc(OCC(O)CN2CCOCC2)cc1 (centres undefined)	none
COCCn1nnnc1CN1CCN(c2cccc(C(F)(F)F)c2)CC1	FBA Mtb inh 191
Cc1ccc(C(=O)N/N=C\c2ccc[nH]2)cc1[N+](=O)[O-]	GDH-TPI inh 48
CN1N=C(C(=O)N=c2sc3ccccc3n2C)CCC1=O	GDH-TPI inh 49 (no result: RecA intein inh, UGM FP inh, Rv3671c inh, Mtb bLac sens)
Cc1ccc(-n2c(C)cn(C(=O)c3ccccc3)c2=S)cc1	none
COc1ccc2oc(C(=O)OC(C)C(=O)Nc3ccc(N4CCOCC4)cc3)c(C)c2c1 (centres undefined)	none (no result: RecA intein inh)
CCc1ccc(/C=C2/SC(N3CCOCC3)=NC2=O)cc1	GDH-TPI inh 47
CC(N)=Nc1ccc([N+](=O)[O-])cc1	UGM FP inh 14
Cc1ccc(S(=O)(=O)c2c(C)cc(-c3ccccc3)[nH]c2=O)cc1	FBA Mtb inh 81
CN(CC(=O)Nc1ccccc1Br)C(=O)c1ccccc1Sc1ccccc1C#N	none (no result: RecA intein inh, UGM FP inh, Rv3671c inh, Mtb bLac sens)
COc1cc(/C=C(\C#N)c2nc3ccccc3s2)cc([N+](=O)[O-])c1O	none (no result: RecA intein inh, UGM FP inh, Rv3671c inh, Mtb bLac sens)
Cc1cc2c(c(=O)n1C1CC1)C(c1cccc(Cl)c1)C(C#N)=C(N)O2 (centres undefined)	none
COc1cc(C(=O)NCCc2ccc3c(c2)OCO3)cc(OC)c1OC	none (no result: RecA intein inh, UGM FP inh, Rv3671c inh, Mtb bLac sens)
O=C(C1=C[C@H](c2ccc(Br)cc2)C[C@H](OCCCCO)O1)N1CCN(Cc2ccccc2)CC1	none
CCN1CCN(C(=O)c2cc(-c3ccco3)nc3ccccc23)CC1	FBA Mtb inh 130 (no result: RecA intein inh)
COc1ccc(C2=NCCn3cccc32)c(OC)c1	GDH-TPI inh 49
CC(C)COc1cccc(C(=O)Nc2ccc(S(=O)(=O)N3CCOCC3)cc2)c1	none
COc1cc(/C=N/Nc2ncnc3sc4c(c23)CCC4)ccc1O	GDH-TPI inh 47 (no result: RecA intein inh, UGM FP inh, Rv3671c inh, Mtb bLac sens)
CCC(CC)C1C(C#N)=C(N)Oc2n[nH]c(C)c21 (centres undefined)	none
Nc1nc(NCCc2ccccc2)nc(NCc2ccccc2)c1[N+](=O)[O-]	Mtb bLac sens inconclusive
CC(=O)Nc1ccc(N/C=C(\C#N)S(=O)(=O)c2ccc(Cl)cc2)cc1	none
COc1cccc(/C=N/n2c(-c3ccco3)nc3ccccc3c2=O)c1OC	UGM FP inh 11
O=c1c2ccccc2[nH]c2ccc(F)cc12	FBA Mtb inh 156
COc1ccc(N=c2oc3cc(O)ccc3cc2C(=O)NCC2CCCO2)cc1 (centres undefined)	FBA Mtb inh 190
O=C1N=C(N2CCOCC2)S/C1=C\c1ccncc1	none
COc1ccc(N2CCN(C(c3cccs3)C(C)NS(C)(=O)=O)CC2)cc1 (centres undefined)	none
Cc1ccccc1NC(=O)NNC(=O)CCc1ccccc1	none
CC(=O)Nc1ccc(NC(=O)c2ccc(NS(=O)(=O)c3cccc4cccnc34)cc2)cc1	none
COc1cc(C2Nc3ccccc3NC3=C2C(=O)CC(c2ccc(OC)c(OC)c2)C3)ccc1O (centres undefined)	GDH-TPI inh 44
CSc1ccc(CNC(=O)C2Cc3cc(S(=O)(=O)N4CCCC4)ccc3N2C(C)=O)cc1 (centres undefined)	none
COC(=O)Nc1ccc2ccc3c(NC(=O)OC)ccc4ccc1c2c43	FBA Mtb inh active, GDH-TPI inh 44 (no result: RecA intein inh, UGM FP inh, Rv3671c inh, Mtb bLac sens)
O=C1NC(=O)C(=Cc2ccccc2[N+](=O)[O-])C(=O)N1	none (no result: RecA intein inh, UGM FP inh, Rv3671c inh, Mtb bLac sens)
COc1ccc(COc2cc(-c3cccc(OC)c3)nc3ccc(N)cc23)cc1	FBA Mtb inh 54
COc1ccccc1CNC(=O)c1ccc(NS(C)(=O)=O)cc1	none
CC1(C)CCCC2(C)C1CCC1(C)OC(=O)CCC12 (centres undefined)	none (no result: RecA intein inh, UGM FP inh, Rv3671c inh, Mtb bLac sens)
C/C(=N\Nc1nccnc1Cl)c1ccc(O)cc1	none
COc1ccc(CC(=O)N/N=C/C=C/c2ccc3c(c2)OCO3)cc1OC	GDH-TPI inh 35
CC1CCN(CCCNC(=O)c2cc3c(s2)-c2ccccc2OC3)CC1	FBA Mtb inh active
Cc1cc2nn(-c3ccccc3)nc2cc1NC(=O)c1cccs1	none
O=c1[nH]c(=O)n(Cc2ccc(F)cc2)c(O)c1C=NCCCn1ccnc1	none
O=C(N/N=C/C=C\c1ccccc1)c1cnccn1	none
Cc1c(CCC(=O)NC2CC2)c(=O)oc2c(C)c(O)ccc12	FBA Mtb inh active
CC(C)n1c(=NC(=O)c2ccco2)c(C#N)cc2c(=O)n3ccccc3cc21	FBA Mtb inh active
